# About 83,000 compounds went through this panel and 20% of them were active in at least one assay; those are over-represented in the sample as a whole.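 Single-dose data. Exposure time 48 hours. Values below 10 considered active.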 Values without a mark were called inactive. Calls of active or inactive are those of the source.
# Key:
# Assay in all cases: NCI-60 one-dose screen, 48 h (100 = growth as untreated, 0 = no growth, -100 = all killed)
# Settings in all cases: 10 µM unless noted
# SR leukemia = test system: SR leukemia
# RPMI-8226 leukemia = test system: RPMI-8226 leukemia
# OVCAR-8 ovarian = test system: OVCAR-8 ovarian
# OVCAR-5 ovarian = test system: OVCAR-5 ovarian
# OVCAR-4 ovarian = test system: OVCAR-4 ovarian
# SK-OV-3 ovarian = test system: SK-OV-3 ovarian
# IGROV1 ovarian = test system: IGROV1 ovarian
# OVCAR-3 ovarian = test system: OVCAR-3 ovarian
# HS 578T breast = test system: HS 578T breast
# NCI/ADR-RES ovarian = test system: NCI/ADR-RES ovarian
SMILES,growth (SR leukemia),growth (RPMI-8226 leukemia),growth (OVCAR-8 ovarian),growth (OVCAR-5 ovarian),growth (OVCAR-4 ovarian),growth (SK-OV-3 ovarian),growth (IGROV1 ovarian),growth (OVCAR-3 ovarian),growth (HS 578T breast),growth (NCI/ADR-RES ovarian)
Cc1cc(Cl)ccc1Nc1nc(C(F)(F)F)ccc1C(=O)N/N=C/c1ccc([N+](=O)[O-])cc1,-1.84% (active),-72.6% (active),9.08% (active),-18.6% (active),-11.6% (active),-14.9% (active),-35.1% (active),-18.1% (active),97.3%,-32.8% (active)
O=c1oc2c(cnc3ccccc32)cc1-c1ccsc1,95%,96.6%,94.6%,114%,88.4%,104%,103%,108%,94.9%,109%
O=C(CSc1nc2sc3c(c2c(=O)n1-c1ccccc1)CCCCC3)N/N=C/c1ccc(F)cc1,11.3%,66%,-17.9% (active),41.8%,-47.4% (active),73.4%,62.1%,-33.8% (active),-13.9% (active),22.9%
O=[N+]([O-])/C(=C/C=C/c1ccccc1)c1ccccc1,26.5%,35.8%,77.6%,87.9%,77.2%,97.1%,-4.26% (active),1.93% (active),56.8%,78.3%
O=C(Nc1nc2ccc(F)cc2s1)c1cccnc1Nc1ccc(Cl)cc1,29.5%,25%,47.3%,90.9%,-13.1% (active),58%,39.9%,13.6%,39.6%,10.5%
CNc1nc(S(=O)c2ccc(C#N)cc2)nc2ccccc12 (stereo not given),29.4%,61%,87.8%,81.2%,68.6%,98.6%,86.3%,53.4%,79.9%,97.8%
O=C(c1ccc(-c2ccccc2)cc1)c1ccc([N+](=O)[O-])cc1,86.8%,66.1%,104%,120%,105%,-100% (active),101%,104%,110%,114%
C#CCOc1cccc(Nc2ncnc3ccc(NC(=O)CCl)cc23)c1,-42.1% (active),-50.9% (active),-4.18% (active),-70.1% (active),-33.9% (active),20.1%,-57.2% (active),-74.8% (active),24.5%,-1.49% (active)
CCCc1cc(NC)nc(S(=O)(=O)CC)n1,102%,101%,110%,101%,115%,116%,105%,119%,108%,104%
CC1(C)CCC(S(=O)(=O)c2ccc3c(c2)/C(=N\O)c2cc(S(=O)(=O)N4CCC(O)(c5cccc(C(F)(F)F)c5)CC4)ccc2-3)CC1,-54% (active),-52.5% (active),-73% (active),-80.3% (active),-92.6% (active),-99.6% (active),-32.1% (active),-98.3% (active),-56.4% (active),61%
CCCCC[C@@H]1Cc2cc(O)c(C(=O)O)c3c2[C@H](C[C@]2(OC[C@@H](CC(=O)[C@@](C)(CC)C(=O)OC)[C@@H]2C)O3)O1,105%,108%,99.4%,111%,104%,104%,103%,111%,99.8%,113%
CN(CCOc1ccc(C#N)cc1)CCOc1ccc(C#N)cc1,49.6%,7.02% (active),93.5%,79%,75%,46.8%,61.1%,97.6%,49.2%,67.1%
C=C(C)[C@@H]1CC[C@]2(C(=O)NCC#CCN3CCN(C)CC3)CC[C@]3(C)[C@H](CC[C@@H]4[C@@](C)(CCC#N)[C@H](C(=C)C)CC[C@]43C)[C@@H]12,-12.1% (active),33.6%,70.7%,64.5%,52.8%,72.6%,43.5%,54.2%,65.5%,55.8%
CC1Cc2c(Cl)ncnc2N(C)c2ccc(F)cc21 (stereo not given),95.3%,98.4%,91.9%,99.9%,95.4%,89.6%,105%,106%,64.1%,101%
Fc1ccc(Nc2nc3nonc3nc2Nc2ccc(I)cc2)cc1,-4.09% (active),-11.6% (active),4.01% (active),37.5%,17.8%,-24.5% (active),23.2%,9.78% (active),8.99% (active),4.92% (active)
Cc1cnc(C(=O)NNc2nc3sc4c(c3c(=O)n2C)C(C)CCC4)cn1 (stereo not given),12.2%,9.06% (active),5.29% (active),2.46% (active),-14.7% (active),11.9%,-18.6% (active),-2.78% (active),34.2%,1.29% (active)
CN([O-])c1nc(N(C)[O-])nc(N2CCOCC2)n1.CN([O-])c1nc(N(C)[OH2+])nc(N2CCOCC2)n1.[Fe+3],67.3% [100 µM],81% [100 µM],85.6% [100 µM],110% [100 µM],120% [100 µM],110% [100 µM],112% [100 µM],60% [100 µM],98.2% [100 µM],104% [100 µM]
O=C(CSc1nc(-c2ccccc2)[nH]c1S(=O)(=O)c1ccccc1)NC1CC1,92.1%,90.1%,97.2%,109%,95%,13.4%,107%,102%,99.2%,83.1%
COc1ccc(-c2nnc(-c3ccc4c(c3)nc(-c3ccncc3)n4C3CCCCC3)o2)cc1,46.6%,34.1%,53.5%,102%,61.1%,80.4%,73.7%,67.3%,68.6%,56.9%
CCN(CC)CCNC(=O)c1cn2ncnc(Oc3ccc(NC(=O)Nc4ccc(Cl)c(C(F)(F)F)c4)c(F)c3)c2c1C,-32.3% (active),-16.6% (active),45.4%,54.6%,6.15% (active),82%,-36.6% (active),-3.03% (active),-7.92% (active),56.8%
N#C/C(=C\c1ccc2ccccc2c1)c1cc2ccccc2[nH]1,23.5%,32.4%,46.5%,61.2%,88.3%,64%,48.1%,7.91% (active),25.8%,12.4%
C=C(C)[C@@H]1CC[C@]2(C(=O)NCCNCCN)CC[C@]3(C)[C@H](CC[C@@H]4[C@@]5(C)C/C(=C/c6ccncc6)C(=O)C(C)(C)[C@@H]5CC[C@]43C)[C@@H]12,95.4%,90.5%,101%,103%,89.9%,109%,87.6%,97.9%,86.7%,101%
Cc1ccc(Cc2cnc(NC(=O)c3cc(Br)cs3)s2)cc1,18.2%,53.2%,82.7%,94.2%,77.3%,64.9%,49.6%,61.9%,73.2%,33.5%
N#Cc1cccc(NC(=O)c2oc3ccccc3c2-c2cnn(-c3ccccc3)c2)c1,3.02% [50 µM] (active),-16.2% [50 µM] (active),76.4% [50 µM],83.8% [50 µM],89.1% [50 µM],78% [50 µM],92.6% [50 µM],104% [50 µM],89.3% [50 µM],77.2% [50 µM]
N#CC1=C(c2ccc(Cl)cc2)Nc2c(c(-c3ccc(Cl)cc3)nn2-c2ccccc2)C12C(=O)Nc1ccc(Cl)cc12 (stereo not given),14.1%,27.9%,49.2%,71.6%,41.8%,86.5%,36.7%,55.3%,57.1%,52.8%
CCn1c(=S)[nH]c2c(=O)n(C)c(=O)n(C)c21,110%,101%,101%,104%,114%,107%,102%,121%,160%,103%

# Source: PubChem BioAssay (NCI)
